Laboratory results reported in the supplement of paper PMC8728848.
This is one part of a sample in which the strongest signals are shown more often than they occur.

Tests used:
Test in all cases: glycan array binding signal (z-score within array); higher = stronger binding
Details in all cases: glycan notation: IUPAC condensed, linker removed
[1] = biological target: Fuc(a1-2)Gal(b1-3)GlcNAc(b1-2)Man(a1-3)[Fuc(a1-2)Gal(b1-3)GlcNAc(b1-2)Man(a1-6)]Man(b1-4)GlcNAc(b1-4)GlcNAc
In short: (§1)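 The binding signal is a Z-score computed within each array. Data were drawn from 3228 arrays in the Consortium for Functional Glycomics database, restricted to those with a known protein sequence. Scores were averaged over arrays of the same protein sequence at different concentrations or buffers, and over linkers, and negative values can be taken as non-binding.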

[2] = biological target: Fuc(a1-2)Gal(b1-3)GlcNAc(b1-2)Man(a1-3)[Fuc(a1-2)Gal(b1-3)GlcNAc(b1-2)Man(a1-6)]Man(b1-4)GlcNAc(b1-4)[Fuc(a1-6)]GlcNAc
In short: as §1

[3] = biological target: Fuc(a1-2)Gal(b1-4)Fuc(a1-3)]GlcNAc(b1-2)Man(a1-3)[Fuc(a1-2)Gal(b1-4)[Fuc(a1-3)]GlcNAc(b1-2)Man(a1-6)]Man(b1-4)GlcNAc(b1-4)GlcNAc
In short: as §1

Fuc(a1-2)Gal(b1-4)Glc = biological target: Fuc(a1-2)Gal(b1-4)Glc
In short: as §1

[4] = biological target: Fuc(a1-2)Gal(b1-4)GlcNAc(b1-2)Man(a1-3)[Fuc(a1-2)Gal(b1-4)GlcNAc(b1-2)Man(a1-6)]Man(b1-4)GlcNAc(b1-4)[Fuc(a1-6)]GlcNAc
In short: as §1

[5] = biological target: Fuc(a1-2)[Gal(a1-3)]Gal(b1-3)GlcNAc(b1-3)GalNAc
In short: as §1

[6] = biological target: Fuc(a1-2)[Gal(a1-3)]Gal(b1-4)GlcNAc(b1-2)Man(a1-3)[Fuc(a1-2)[Gal(a1-3)]Gal(b1-4)GlcNAc(b1-2)Man(a1-6)]Man(b1-4)GlcNAc(b1-4)[Fuc(a1-6)]GlcNAc
In short: as §1

[7] = biological target: Fuc(a1-2)[Gal(a1-3)]Gal(b1-4)GlcNAc(b1-3)[Fuc(a1-2)[Gal(a1-3)]Gal(b1-4)GlcNAc(b1-6)]GalNAc
In short: as §1

[8] = biological target: Fuc(a1-2)[GalNAc(a1-3)]Gal(b1-4)GlcNAc(b1-3)Gal(b1-4)GlcNAc
In short: as §1

[9] = biological target: Fuc(a1-2)[GalNAc(a1-3)]Gal(b1-4)GlcNAc(b1-3)[Fuc(a1-2)[GalNAc(a1-3)]Gal(b1-4)GlcNAc(b1-6)]GalNAc
In short: as §1

[10] = biological target: Fuc(a1-2)[GalNAc(a1-3)]Gal(b1-4)GlcNAc(b1-6)GalNAc
In short: as §1

[11] = biological target: Fuc(a1-2)[GalNAc(a1-3)]Gal(b1-4)[Fuc(a1-3)]GlcNAc
In short: as §1

[12] = biological target: Fuc(a1-3)[Gal(b1-4)]GlcNAc
In short: as §1

[13] = biological target: Fuc(a1-3)[Gal3S(b1-4)]GlcNAc6S
In short: as §1

Gal(a1-3)Gal(b1-3)GlcNAc = biological target: Gal(a1-3)Gal(b1-3)GlcNAc
In short: as §1

[14] = biological target: Gal(a1-3)Gal(b1-3)GlcNAc(b1-2)Man(a1-3)[Gal(a1-3)Gal(b1-3)GlcNAc(b1-2)Man(a1-6)]Man(b1-4)GlcNAc(b1-4)GlcNAc
In short: as §1

[15] = biological target: Gal(a1-3)Gal(b1-4)GlcNAc(b1-3)GalNAc
In short: as §1

Gal(a1-3)GalNAc = biological target: Gal(a1-3)GalNAc
In short: as §1

[16] = biological target: Gal(a1-4)Gal(b1-3)GlcNAc(b1-2)Man(a1-3)[Gal(a1-4)Gal(b1-3)GlcNAc(b1-2)Man(a1-6)]Man(b1-4)GlcNAc(b1-4)GlcNAc
In short: as §1

[17] = biological target: Gal(b1-3)GlcNAc(b1-2)Man(a1-3)[GlcNAc(b1-4)][Gal(b1-3)GlcNAc(b1-2)Man(a1-6)]Man(b1-4)GlcNAc(b1-4)GlcNAc
In short: as §1

[18] = biological target: Gal(b1-3)GlcNAc(b1-3)Gal(b1-4)GlcNAc(b1-2)Man(a1-3)[Gal(b1-3)GlcNAc(b1-3)Gal(b1-4)GlcNAc(b1-2)Man(a1-6)]Man(b1-4)GlcNAc(b1-4)GlcNAc
In short: as §1

[19] = biological target: Gal(b1-4)GlcNAc(b1-2)Man(a1-3)[GlcNAc(b1-4)][Gal(b1-4)GlcNAc(b1-2)Man(a1-6)]Man(b1-4)GlcNAc(b1-4)GlcNAc
In short: as §1

[20] = biological target: Gal(b1-4)GlcNAc(b1-2)[Gal(b1-4)GlcNAc(b1-6)]Man(a1-6)[Gal(b1-4)GlcNAc(b1-2)Man(a1-3)]Man(b1-4)GlcNAc(b1-4)GlcNAc
In short: as §1

[21] = biological target: Gal(b1-4)GlcNAc(b1-3)Gal(b1-4)GlcNAc
In short: as §1

Gal6S(b1-4)GlcNAc = biological target: Gal6S(b1-4)GlcNAc
In short: as §1

GlcNAc(b1-3)Gal = biological target: GlcNAc(b1-3)Gal
In short: as §1

GlcNAc(b1-4)GlcNAc = biological target: GlcNAc(b1-4)GlcNAc
In short: as §1

[22] = biological target: GlcNAc6S(b1-3)Gal(b1-4)GlcNAc
In short: as §1

[23] = biological target: Neu5Ac(a2-3)Gal(b1-3)GalNAc
In short: as §1

[24] = biological target: Neu5Ac(a2-3)Gal(b1-3)GalNAc(b1-3)Gal(a1-4)Gal(b1-4)Glc
In short: as §1

[25] = biological target: Neu5Ac(a2-3)Gal(b1-3)GlcNAc(b1-2)Man(a1-3)[GlcNAc(b1-4)][Neu5Ac(a2-3)Gal(b1-3)GlcNAc(b1-2)Man(a1-6)]Man(b1-4)GlcNAc(b1-4)GlcNAc
In short: as §1

[26] = biological target: Neu5Ac(a2-3)Gal(b1-3)[Fuc(a1-4)]GlcNAc
In short: as §1

Neu5Ac(a2-3)Gal(b1-4)Glc = biological target: Neu5Ac(a2-3)Gal(b1-4)Glc
In short: as §1

[27] = biological target: Neu5Ac(a2-3)Gal6S(b1-4)GlcNAc
In short: as §1

[28] = biological target: Neu5Ac(a2-3)Gal6S(b1-4)[Fuc(a1-3)]GlcNAc
In short: as §1

[29] = biological target: Neu5Ac(a2-3)[Neu5Ac(a2-6)]GalNAc
In short: as §1

[30] = biological target: Neu5Ac(a2-6)Gal(b1-4)GlcNAc(b1-2)Man(a1-3)[GlcNAc(b1-4)][Neu5Ac(a2-6)Gal(b1-4)GlcNAc(b1-2)Man(a1-6)]Man(b1-4)GlcNAc(b1-4)GlcNAc
In short: as §1

[31] = biological target: Neu5Ac(a2-6)Gal(b1-4)GlcNAc(b1-2)Man(a1-6)[Gal(b1-4)GlcNAc(b1-2)Man(a1-3)]Man(b1-4)GlcNAc(b1-4)GlcNAc
In short: as §1

[32] = biological target: Neu5Ac(b2-6)Gal(b1-4)GlcNAc
In short: as §1

B1: LgFlo1 (Saccharomyces pastorianus), B3IUA8 (protein)
chain: SGSTQACLPVGSRKNGMNVNFYKYSLQDSTTYSDPQYMAYKYSDTKKLGSVSGQTHLSIYYGPNTAFWNTASWSSDLFGFYTTPTNVTVEMTGYFLPPQTGSYTFKFATVDDSAILSVGGSIAFECCAQEQPPITSTDFTINGIKPWDAATPTDIKGSTYMYAGYYYPIKIVYSNAKALARLPVSVVLPDGTEVNDDFEGYVYSFDDDLSQSNCTIPDPSKHTTS
[1]
  glycan array binding signal (z-score): 2.1
[2]
  glycan array binding signal (z-score): 3.52
[3]
  glycan array binding signal (z-score): 4.98
Fuc(a1-2)Gal(b1-4)Glc
  glycan array binding signal (z-score): -0.137
[4]
  glycan array binding signal (z-score): 0.313
[5]
  glycan array binding signal (z-score): 11.9
[6]
  glycan array binding signal (z-score): 11.9
[7]
  glycan array binding signal (z-score): 2.44
[8]
  glycan array binding signal (z-score): -0.328
[9]
  glycan array binding signal (z-score): 1.81
[10]
  glycan array binding signal (z-score): -0.114
[11]
  glycan array binding signal (z-score): 0.711
[12]
  glycan array binding signal (z-score): 0.072
[13]
  glycan array binding signal (z-score): 0.042
Gal(a1-3)Gal(b1-3)GlcNAc
  glycan array binding signal (z-score): 2.47
[14]
  glycan array binding signal (z-score): 0.576
[15]
  glycan array binding signal (z-score): -0.146
Gal(a1-3)GalNAc
  glycan array binding signal (z-score): -0.152
[16]
  glycan array binding signal (z-score): 1.89
[17]
  glycan array binding signal (z-score): 0.784
[18]
  glycan array binding signal (z-score): -0.078
[19]
  glycan array binding signal (z-score): -0.121
[20]
  glycan array binding signal (z-score): 0.549
[21]
  glycan array binding signal (z-score): -0.291
Gal6S(b1-4)GlcNAc
  glycan array binding signal (z-score): -0.114
GlcNAc(b1-3)Gal
  glycan array binding signal (z-score): -0.087
GlcNAc(b1-4)GlcNAc
  glycan array binding signal (z-score): -0.042
[22]
  glycan array binding signal (z-score): -0.317
[23]
  glycan array binding signal (z-score): 5.83
[24]
  glycan array binding signal (z-score): -0.329
[25]
  glycan array binding signal (z-score): -0.135
[26]
  glycan array binding signal (z-score): -0.245
Neu5Ac(a2-3)Gal(b1-4)Glc
  glycan array binding signal (z-score): 1.97
[27]
  glycan array binding signal (z-score): -0.229
[28]
  glycan array binding signal (z-score): -0.151
[29]
  glycan array binding signal (z-score): -0.356
[30]
  glycan array binding signal (z-score): -0.203
[31]
  glycan array binding signal (z-score): -0.38
[32]
  glycan array binding signal (z-score): -0.214
